Experimental findings from PubChem BioAssay (NCI) are described below.

Compounds without any hit were thinned out: in the full panel of roughly 83,000, 20% have a hit.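 For each line, cells grew in 96-well plates with the test compound present at a single concentration for 48 hours.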 A number with no mark means an inactive call. Calls of active or inactive are those of the source. The calls were made as follows: active = growth percent below 10; inactive = the rest.

Test systems include HCT-15 colon; HT29 colon; SNB-19 CNS; U251 CNS; PC-3 prostate; SK-MEL-5 melanoma; UACC-62 melanoma; LOX IMVI melanoma; SK-MEL-28 melanoma; SK-MEL-2 melanoma; SN12C renal; UO-31 renal; TK-10 renal; ACHN renal; CAKI-1 renal; CCRF-CEM leukemia; MOLT-4 leukemia; SNB-75 CNS; EKVX NSCLC; A498 renal.
Holding throughout (assay): NCI-60 one-dose screen, 48 h (100 = growth as untreated, 0 = no growth, -100 = all killed)
What all share (conditions): 10 µM unless noted

In the case of `N#Cc1c(-c2ccccc2)cc(-c2ccccc2)n(CC(=O)O)c1=O`, the growth is 32.6% in the experiment with HCT-15 colon; 24.2% with HT29 colon; 58.3% with SNB-19 CNS; 47.5% with U251 CNS; 70.4% in the experiment with PC-3 prostate; 40.6% in the experiment with SK-MEL-5 melanoma. Besides, the growth in the experiment with UACC-62 melanoma was 28.6%; with LOX IMVI melanoma, 52.5%; with SK-MEL-28 melanoma, 60.6%; in the experiment with SK-MEL-2 melanoma it was 28%; in the experiment on SN12C renal, 70%; with UO-31 renal, 68.9%. The growth was 84.2% in the experiment with TK-10 renal; 76.1% in the experiment on ACHN renal; 47.3% with CAKI-1 renal; 56.3% in the experiment with CCRF-CEM leukemia; 63.8% with MOLT-4 leukemia.
On to `COc1ccc(/C=C2\CCc3ccccc3C2=O)cc1`, for which the growth was 91.3% in the experiment with HCT-15 colon; 80.4% with HT29 colon; 69.3% in the experiment with SNB-75 CNS; 82.1% in the experiment with PC-3 prostate; 99.3% in the experiment on SK-MEL-5 melanoma; 83% in the experiment on UACC-62 melanoma. In addition, the growth is 77.2% with LOX IMVI melanoma; 84.9% in the experiment on SK-MEL-28 melanoma; 94.5% with SN12C renal; 87.5% in the experiment with UO-31 renal; 79.8% in the experiment with TK-10 renal; 111% in the experiment on ACHN renal. For the same molecule, the growth in the experiment with CAKI-1 renal was 50.8%; in the experiment on MOLT-4 leukemia, 73.9%.
`O=[N+]([O-])c1ccc2[nH]cc(-c3c4ccccc4cc4[nH]c5ccc([N+](=O)[O-])cc5c34)c2c1`: the growth with HCT-15 colon was 19.9%; with HT29 colon, 13.4%; in the experiment with SNB-75 CNS, 16.6%; in the experiment on SNB-19 CNS it was 47.6%; with PC-3 prostate it was 17.2%; in the experiment with SK-MEL-5 melanoma, 23.2%. In addition, the growth with LOX IMVI melanoma is 21.3%; in the experiment with SK-MEL-28 melanoma it was 28.1%; in the experiment with SK-MEL-2 melanoma, 2.23% (active); with EKVX NSCLC, 39.4%; with SN12C renal, 36.7%; in the experiment with UO-31 renal, 13.2%. The growth with TK-10 renal is 58.7%; in the experiment with ACHN renal, 15.4%; in the experiment with CAKI-1 renal, 25.3%; with CCRF-CEM leukemia, 7.25% (active); in the experiment with MOLT-4 leukemia, 6.8% (active).
As for `COc1ccc(/C=C/C(=O)c2cccc(NS(C)(=O)=O)c2)cc1`, the growth in the experiment on HCT-15 colon was 67.5%; in the experiment on HT29 colon, 49.1%; in the experiment on SNB-75 CNS it was 68.6%; with SNB-19 CNS it was 87.9%; in the experiment on SK-MEL-5 melanoma, 90.4%; with UACC-62 melanoma, 76%. The growth was 75% in the experiment with LOX IMVI melanoma; 114% in the experiment on SK-MEL-2 melanoma; 94.6% in the experiment on EKVX NSCLC; 48.6% in the experiment with UO-31 renal; 92.2% with TK-10 renal; 101% in the experiment on A498 renal. In addition, the growth with CCRF-CEM leukemia was 1.69% (active); with MOLT-4 leukemia, 40.8%.
For `COc1ccc(CCN2C(=O)CCC3=C2CCCC3=O)cc1OC`, the growth in the experiment on HCT-15 colon is 97.6%; in the experiment with HT29 colon, 108%; with SNB-75 CNS, 82.3%; in the experiment on SNB-19 CNS it was 100%; with PC-3 prostate, 96.6%; in the experiment on SK-MEL-5 melanoma it was 99.1%. Further, the growth in the experiment on LOX IMVI melanoma is 98.8%; in the experiment with SK-MEL-28 melanoma it was 108%; with SK-MEL-2 melanoma it was 122%; in the experiment with SN12C renal, 101%; with UO-31 renal it was 81.8%; in the experiment with ACHN renal, 100%. Also, the growth is 109% with CAKI-1 renal, 103% in the experiment with A498 renal and 103% with MOLT-4 leukemia.
Regarding `N#Cc1c(-c2ccccc2)cc(-c2ccccc2)n(CCCCCCC(=O)O)c1=O`, the growth was 90.7% in the experiment on HCT-15 colon; 97.4% in the experiment with HT29 colon; 96.3% in the experiment on SNB-19 CNS; 98.1% with U251 CNS; 105% in the experiment with PC-3 prostate; 99.8% in the experiment on SK-MEL-5 melanoma. For the same molecule, the growth with UACC-62 melanoma was 90.7%; with LOX IMVI melanoma, 89.2%; in the experiment on SK-MEL-28 melanoma, 103%; in the experiment with SK-MEL-2 melanoma, 88.8%; with EKVX NSCLC, 92.5%; in the experiment with SN12C renal, 99.2%. The growth was 82.7% with UO-31 renal; 105% in the experiment on TK-10 renal; 98.8% in the experiment on ACHN renal; 97.7% in the experiment on CAKI-1 renal; 106% in the experiment with CCRF-CEM leukemia; 98.4% with MOLT-4 leukemia.
Take `N#Cc1c(-c2ccccc2)cc(-c2ccccc2)n(CCCC(=O)O)c1=O`: the growth is 92.9% in the experiment on HCT-15 colon; 103% with HT29 colon; 98.7% in the experiment with SNB-19 CNS; 93.3% with U251 CNS; 109% in the experiment on PC-3 prostate; 93.5% in the experiment on SK-MEL-5 melanoma. The growth in the experiment with UACC-62 melanoma was 91%; in the experiment on LOX IMVI melanoma, 95.4%; with SK-MEL-28 melanoma, 108%; in the experiment on SK-MEL-2 melanoma, 97.8%; in the experiment with SN12C renal, 96.2%; with UO-31 renal, 85.8%. For the same molecule, the growth in the experiment on TK-10 renal is 124%; with ACHN renal, 97.8%; with CAKI-1 renal, 97.1%; in the experiment on CCRF-CEM leukemia, 104%; with MOLT-4 leukemia, 97.3%.
As to `N/C(=N\C(N)=N\c1nc2ccccc2s1)c1ccnc(Cl)c1`, the growth was 29.9% in the experiment with HCT-15 colon; 13.7% with HT29 colon; 39.4% with SNB-19 CNS; 33.8% in the experiment with U251 CNS; 37.9% with PC-3 prostate; 17.3% with SK-MEL-5 melanoma. For the same molecule, the growth is 33.9% with UACC-62 melanoma; 44.9% in the experiment with LOX IMVI melanoma; 29% with SK-MEL-2 melanoma; 51.3% in the experiment on EKVX NSCLC; 57.6% in the experiment with SN12C renal; 56.5% with UO-31 renal. Also, the growth is 47.8% with ACHN renal, 21.6% in the experiment on CAKI-1 renal, 19.2% with CCRF-CEM leukemia and 33.6% in the experiment on MOLT-4 leukemia.
For `COc1ccc2nc(NC(=O)CN3CCn4c(nnc4C(F)(F)F)C3)sc2c1`, the growth was 93.3% in the experiment on HCT-15 colon; 98.4% with HT29 colon; 90.5% with SNB-19 CNS; 91.6% in the experiment on U251 CNS; 98.6% with PC-3 prostate; 79.2% with SK-MEL-5 melanoma. The growth is 83.9% in the experiment on UACC-62 melanoma; 96.6% with LOX IMVI melanoma; 102% with SK-MEL-28 melanoma; 106% with SK-MEL-2 melanoma; 92.2% in the experiment on SN12C renal; 80.6% with UO-31 renal. Besides, the growth in the experiment on TK-10 renal is 97.5%; in the experiment with ACHN renal, 90.7%; in the experiment with CAKI-1 renal, 77.7%; with CCRF-CEM leukemia, 86.5%; in the experiment with MOLT-4 leukemia it was 95.8%.
